Only a sample is shown.
RVFV N-RNA FP: inhibitors of RVFV nucleoprotein–RNA binding, primary screen, biochemical, fluorescence polarization; actives 0.1% (n = 20,000); % bound, % (concentration not given with the values); P21700; RVFV N-RNA binding; active compounds read low; in the data active means % bound below about 75%
The depositor's hits bear a star.

SMILES	RVFV N-RNA FP
Cc1ccc(S(=O)(=O)N2C(=O)CCC2c2nc(-c3cccnc3)no2)cc1 (stereo not drawn)	95.1
CS(=O)(=O)N1CCN(c2cccc(C(F)(F)F)c2)CC1	98.2
Cc1ccc(N/N=C2/CCc3ccccc3C2=O)cc1	93.8
CC(C)(C)/C=N/NC(=O)c1nc(-c2ccc(C(C)(C)C)cc2)no1	98.1
C(=N\c1nc2ccccc2[nH]1)/c1ccc2c(c1)OCO2	95.0
Cc1nc(SCC(=O)O)[nH]c(=O)c1CCC(C)C	105.9
O=C(O)CCn1cc(/C=N\NC(=O)c2ccncc2)c(-c2ccccc2)n1	96.6
c1ccc2c(c1)N=C(NNC1=Nc3ccccc3SC1)CS2	99.9
O=C(Nc1ccc(F)cc1F)NN1CCOCC1	101.4
